Compound activity (PubChem)
Gal4-VP16 FLuc = VP16 counterscreen qHTS for inhibitors of ROR gamma transcriptional activity; Drosophila S2 Gal4-VP16 UAS-luciferase, luminescence, 20 h; Potency, µM (highest dose often 53.6 µM), inactives show top-dose activity, negative = inhibition, hits mostly inhibitors; actives 3.5% (n = 310,000); AID 2546, 2010;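 further: Gal4-VP16 expression switched on by copper sulfate through the metallothionein promoter; on the % scale 0 is the no-effect control and ±100 the full control effect; nearly all actives have a fitted effect of over 50% in size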
GLP1R inv ag = qHTS of GLP-1 Receptor Inverse Agonists (Inhibition Mode); actives 1.6% (n = 410,000); AID 624417, 2012; Glucagon-like peptide 1 receptor (Homo sapiens), P43220; HEK293 GLP-1R CRE-luciferase, luminescence, 24 h; GLP-1R form is constitutively active; Potency, µM (titrated, usually from 38.3 µM), without a hit: at the top dose activity change, negative = inhibition, hits mostly inhibitors; further: on the % scale 0 is the no-effect control and ±100 the full control effect; nearly all actives have a fitted effect of over 55% in size
Target sequence (P43220 whole entry, looked up): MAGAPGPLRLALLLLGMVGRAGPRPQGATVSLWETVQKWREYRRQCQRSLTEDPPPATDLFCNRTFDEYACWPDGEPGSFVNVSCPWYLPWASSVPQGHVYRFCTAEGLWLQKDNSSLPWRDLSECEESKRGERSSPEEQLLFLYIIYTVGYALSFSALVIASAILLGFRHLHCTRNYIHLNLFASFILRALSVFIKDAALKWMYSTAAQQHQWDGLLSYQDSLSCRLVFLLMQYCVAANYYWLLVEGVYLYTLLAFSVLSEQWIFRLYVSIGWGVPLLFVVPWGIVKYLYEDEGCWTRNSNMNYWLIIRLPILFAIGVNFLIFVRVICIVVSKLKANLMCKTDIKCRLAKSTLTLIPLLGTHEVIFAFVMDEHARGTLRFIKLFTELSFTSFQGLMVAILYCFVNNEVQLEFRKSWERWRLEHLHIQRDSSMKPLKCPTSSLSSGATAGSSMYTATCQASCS
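Inverse agonism was detected as reduced cAMP-driven luciferase luminescence after 24 h compound treatment. The cells were HEK293 clones expressing constitutively active human GLP-1R with the reporter. Reporter-only and GPR119 cell lines served as counterscreen controls.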
GLP1R ag = qHTS of GLP-1 Receptor Agonists | AID 624172, 2012 | actives 0.007% (n = 380,000) | Potency, µM (titrated, usually from 45.6 µM), inactives show top-dose activation, usual class: activators | HEK293 GLP-1R CRE-luciferase, luminescence, 4-6 h; cells express a hypersensitive GLP-1R form; further: % of control where 0% means no effect
GLP1R cytotox = qHTS of GLP-1 Receptor Inverse Agonists: Cytotox Screen. HEK293 cAMP-luciferase reporter cells, luminescence, 24 h. Potency, µM (titrated, usually from 38.3 µM), for the others: top-dose activity change, negative = inhibition, most hits filed as inhibitors. actives 0.13% (n = 410,000). AID 624418, 2012;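 further: loss of luciferase light is scored as toxicity; on the % scale 0 is the no-effect control and ±100 the full control effect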
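Cells in DMEM/10% Nu serum/1% pen-strep, 1536-well format. Pre-incubated 12 h, dosed with 23 nL compound, incubated a further 24 h. Luciferase detection, 12 min at room temp, luminescence.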
RORgamma inh = qHTS for inhibitors of ROR gamma transcriptional activity; AID 2551, 2010; Drosophila S2 Gal4-RORgamma UAS-luciferase reporter, 20 h; Potency, µM (doses to about 53.6 µM), for the others: at the top dose activity change, negative = inhibition, hits mostly inhibitors; actives 5.4% (n = 310,000); further: on the % scale 0 is the no-effect control and ±100 the full control effect; nearly all actives have a fitted effect of over 60% in size
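A Gal4/UAS one-hybrid system in insect cells: metallothionein-promoter Gal4–ROR gamma fusion plus Photinus luciferase reporter. Copper sulfate 700 uM final, 20 hr ambient incubation, luminescent detection after 10 min with reagent.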
* hit, by the source's call; ? = inconclusive; . = not tested or not shown; [ ] = another dose, or the depositor's remark. Hits are enriched below; roughly 5.9% of the tested compounds scored in any of these assays. The call rests on the fitted dose curve; in most records, active means well fitted curve in the direction sought with a large enough effect; inconclusive means small, poorly fitted or top-dose-only effect, or another doubt; inactive means no such curve, though single readings can be large; an effect the other way counts as inactive or inconclusive. Potency means the concentration at half of the fitted maximal effect.

SMILES	Gal4-VP16 FLuc	GLP1R inv ag	GLP1R ag	GLP1R cytotox	RORgamma inh
O=C(N/N=C/c1cccc2nccnc12)c1ccccc1O	3.2µM*	?	-2%	?	2.5µM*
CCCCC(CC)CNCC(CC)CCCC (stereo unspecified)	-20%	.	.	.	-4%
CCn1c(-c2ccc(F)cc2)n[nH]c1=S	2µM*	-6%	3%	?	1.1µM*
COc1ccc(C(=O)NC(=S)N2CCN(c3ccccc3OC)CC2)cc1	?	?	2%	4.5µM*	2µM*
O=[N+]([O-])c1cc(C=Nc2ccc3ccccc3c2)ccc1Br	?	-6%	1%	1%	20µM*
O=C(NCc1cccnc1)NC1(C(F)(F)F)Oc2ccccc2O1	?	-18%	-6%	?	10µM*
CC(=O)c1cccc(NC(=S)NC2CC2)c1	-4%	11%	-4%	-2%	-18%
Cc1ccccc1-n1c(-c2ccc3ccccc3n2)n[nH]c1=S	5µM*	-5%	7%	?	0.32µM*
O=C(c1ccncc1)N1CCC[C@@]2(CCN(C(c3ccccc3)c3ccccc3)C2)C1	-2%	.	.	.	0%
Cc1nc2ccccc2nc1N1CCCCC1	16%	-12%	3%	7%	19%
CCc1cccc(N2C(=O)CS(=O)(=O)C23C(=O)N(Cc2ccccc2)c2ccc(C)cc23)c1 (stereo unspecified)	.	-24%	-7%	-7%	.
CC1(C)C[C@](C)(C(=O)c2ccccc2)C=C1c1ccccc1	6%	.	.	.	4%
COc1ccc(C2/C=C\CN(C(=O)Nc3ccc(C(F)(F)F)cc3)CC(=O)N2Cc2ccc(F)cc2)cc1 (stereo unspecified)	0%	11µM*	-3%	-19%	?
CCOc1ccccc1CN1CCN(C2CCN(c3ccccc3F)CC2)CC1CCO (stereo unspecified)	2%	11µM*	2%	-4%	-17%
COc1cc(OC)c(C2=NOC(C(=O)N3CCCc4ccccc43)C2)cc1Cl (stereo unspecified)	4.5µM*	-10%	-13%	-1%	5.6µM*
COc1ccc(CCNc2nc(-c3ccccc3OC)cc(C(F)(F)F)n2)cc1OC	.	3.5µM*	3%	15%	.
CCn1c(=O)c(C(=O)NNC(=O)c2ccccc2F)c(O)c2ccccc21	?	5%	13%	12%	7.9µM*
Nc1[nH]nc2nc3ccccc3cc12	-17%	30%[7.66 µM]	5%	-6%[7.66 µM]	16%
CCCCc1nn2c(=O)cc(COC(=O)c3cccc(NC(=O)c4cccc(Cl)c4)c3)nc2s1	.	1%	.	2%	.
O=C(CN1C(=O)COc2ccc(S(=O)(=O)N3CCOCC3)cc21)N1CCN(c2ccc(Cl)cc2)CC1	.	-1%	1%	0%	.
COc1ccc(C(=O)NC(=S)Nc2ccc(N3CCOCC3)cc2)cc1Cl	7.9µM*	?	13%	?	4.5µM*
C/C(=N\NC(=O)c1ccccc1)c1ccc(C)c([N+](=O)[O-])c1	?	23%	0%	-12%	6%
CC(C)(C)OC(=O)N(CCc1ccccc1)Cc1cccc(OCc2cccc(NC(=O)c3ccccc3)c2)c1	.	10µM*	-3%	1%	.
CCN(CC)C1CC(=O)N(c2ccc(Br)cc2)C1=O (stereo unspecified)	18µM*	3%	-18%	24%	13µM*
O=C(COc1ccc(Cl)cc1Cl)NC(=S)Nc1ccc(CN2CCOCC2)cc1	?	-26%	-1%	15%	16µM*
SMILES	Gal4-VP16 FLuc	GLP1R inv ag	GLP1R ag	GLP1R cytotox	RORgamma inh
O=C(NNC1=NCCC1)c1cccc(Br)c1	?	-2%	2%	7%	?
Cc1ccc(NC(=S)N(CCN2CCOCC2)Cc2ccccc2F)cc1Cl	?	-16%[0.307 µM]	-1%	-5%[0.307 µM]	10µM*
CCCCC[C@H](O)/C=C/C=C/C/C=C\CCCC(=O)O	3%	.	.	.	-21%
COc1ccc2nc(NC(=S)NC(=O)c3ccco3)sc2c1	?	?	1%	-19%	1.1µM*
Cc1ccc(NC(=S)NCc2cccnc2)cc1	9%	0%	0%	4%	-2%
CCOc1cccc(C(=O)Nc2ccc(N3CCN(S(C)(=O)=O)CC3)cc2)c1	-2%	0%	-5%	1%	15%
Cc1ccccc1OCCn1cc(C(=S)N2CCN(C)CC2)c2ccccc21	-15%	?	19%	-13%	13µM*
Cc1ccc(NC(=O)c2sc3ncnc(N(C)C4CCCCC4)c3c2C)cc1	.	?	.	-14%	.
COc1ccc(/C(C)=N/Nc2nc3ccccc3nc2C)cc1OC	?	?	4%	?	4.5µM*
Cc1ccc(C(=O)N/C(=C\c2ccc(-c3ccccc3[N+](=O)[O-])o2)C(=O)NCCN(C)C)cc1	10µM*	?	7%	-13%	7.1µM*
O=C(N/N=C/c1ccccc1O)C1CC(=O)N(c2ccc(Cl)cc2)C1 (stereo unspecified)	1.1µM*	?	-6%	-24%	0.89µM*
CC1(C(=O)OCC(=O)N2c3ccccc3Sc3ccccc32)CC1(Cl)Cl (stereo unspecified)	-1%	11µM*	5%	16%	?
O=C(CCc1ccc(Oc2cc([N+](=O)[O-])cc([N+](=O)[O-])c2)cc1)N1CCCCC1	13µM*	?	0%	-10%	?
COc1cccc2sc(Nc3nnc(-c4ccc(F)cc4)o3)nc12	5µM*	?	-1%	?	2.2µM*
Cc1nc2cc(-c3ccccc3)nn2c(C)c1CCC(=O)N1CCN(c2ccc(F)cc2)CC1	.	14%	0%	0%	.
Cc1ccc(C)c(N2CCN(C(=O)C3CCN(S(=O)(=O)c4c(C)noc4C)CC3)CC2)c1	?	11µM*	1%	-14%	?
COCOc1c2c(c(OCOC)c3c(OCOC)cccc13)/C(=N/NS(C)(=O)=O)C1=C2CCCC1	-4%	.	.	.	-29%
Cc1cccnc1NC(=S)Nc1ccc(Cl)c(Cl)c1	?	?	-6%	?	?
CCOc1ccc(NC(=O)CN(C)C(=O)CCNC(=O)c2ccc(Br)cc2)cc1OCC	.	14%	0%	14%	.
COc1ccc(NC(=O)c2ccc(Cc3ccc(C)cc3)o2)cc1	2%	?	13%	-3%	29%
O=c1[nH]c(-c2ccccn2)cc2ccccc12	?	37%	1%	?	5µM*
